Assay [1] can be described thus: Nuclear factor erythroid 2-related factor 2/antioxidant responsive element (Nrf2/ARE) small molecule agonists: qHTS cell viability counter screen in human keratinocytes (AID 1919968; active = well fitted curve in the direction sought with a large enough effect in the repeat runs; an effect the other way counts as inactive or inconclusive; also: nearly all actives have a fitted effect of over 55% in size; also: potency is read from the fitted curve at half-maximal effect). An outline of the steps: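 Fluorescence read-out from CellTiter-Fluor after 1 h at 37 C. Wells held HaCaT-derived ARE-luciferase reporter cells (1,500/well) treated 23 h with DMSO-dissolved compounds. Run in the same wells as the luciferase agonist read.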
(In general: In qHTS, concentration-response curves come from the screen itself.)

Assay [2] is described as follows: Nuclear factor erythroid 2-related factor 2/antioxidant responsive element (Nrf2/ARE) small molecule agonists: luciferase reporter gene qHTS assay in human keratinocytes (AID 1919969). Also: nearly all actives have a fitted effect of over 35% in size. Also: potency is read from the fitted curve at half-maximal effect. A general note: In a reporter assay the amount or activity of a reporter protein is the signal.
Assay [3] addresses Gonadotropin-releasing hormone receptor (Homo sapiens) (UniProt P30968). The assay is described as follows: Human gonadotropin-releasing hormone receptor (GnRHR) small molecule agonists, calcium flux assay in GnRHR-HEK293 cells (AID 1920063). Also: nearly all actives have a fitted effect of over 35% in size. The gist of the method: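 Calcium-dye fluorescence, Ex/Em=480/540, recorded every 1 sec over 3 min after compound addition to GnRHR-HEK293 cells. Cells had been seeded 18 hours earlier and dye-loaded for 1 hour at 37 C. Fifteen concentrations, triplicates.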

The target in assay [4] is KiSS-1 receptor (Homo sapiens) (UniProt Q969F8). The assay is described as follows: Human kisspeptin (KISS1R) small molecule agonists, calcium flux assay in KISS1R-HEK293 cells (AID 1920064; active = well fitted curve in the direction sought with a large enough effect in the repeat runs; an effect the other way counts as inactive or inconclusive). An outline of the steps:
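Calcium flux read-out: kinetic fluorescence at Ex/Em=480/540, 1 s intervals over 3 min, after pin-tool compound addition to dye-loaded KISS1R-HEK293 cells. Fifteen concentrations, triplicates.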
(A change in cytosolic calcium serves as a functional read-out for many receptors and channels.)

The nature of assay [5]: G protein-coupled receptor (GPCR) small molecule agonists, calcium flux assay: HEK293 wild type cell line counter screen (AID 1920065). An outline of the steps: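 Agonist mode; 18 h seeding at 37 C, 1 h dye load at 37 C; compounds pinned from DMSO, ATP as positive control; kinetic fluorescence 480/540 nm, 3 min, 1 s reads; 15 concentrations, triplicate.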
Assay [6] in a line: p53 small molecule agonists, cell-based qHTS assay with human liver microsomes (AID 1963577). The gist of the method: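 In this qHTS, p53 response-element beta-lactamase cells receive test compound together with a microsome/NADPH activating system (0.5 mg/mL final each) and are incubated 16 h at 37 C before LiveBLAzer fluorescence detection.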
A short description of assay [7]: p53 small molecule agonists, cell-based qHTS assay with rat liver microsomes (AID 1963578). An outline of the steps:
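Agonist mode in p53RE-bla reporter cells, with compounds co-incubated 16 h at 37 C alongside 0.5 mg/mL rat liver microsomes and 0.5 mg/mL NADPH (final), followed by a 2 h LiveBLAzer detection step.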

Assay [8] in a line: p53 small molecule agonists, cell-based qHTS assay with human liver microsomes: qHTS cell viability counter screen (AID 1963579). Also: nearly all actives have a fitted effect of over 45% in size. The gist of the method: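 Metabolically activated exposure: compounds, human liver microsomes and NADPH (0.5 mg/mL final apiece) were added to p53RE-bla cells seeded 5 h earlier, left 16 h at 37 C, and then assessed for viability by CellTiter-Glo luminescence.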

Assay [9] is described as follows: p53 small molecule agonists, cell-based qHTS assay with rat liver microsomes: qHTS cell viability counter screen (AID 1963580). Also: nearly all actives have a fitted effect of over 45% in size. The gist of the method: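 Rat liver microsome (0.5 mg/mL final) and NADPH (0.5 mg/mL final) co-incubation with compounds for 16 h at 37 C on HCT-116 p53RE-bla cells; cytotoxicity taken from intracellular ATP luminescence.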
Assay [10] can be described thus: p53 small molecule agonists, cell-based qHTS assay: qHTS cell viability counter screen (AID 1963581). Also: nearly all actives have a fitted effect of over 45% in size. The gist of the method: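 Cytotoxicity read-out: ATP-based luminescence (CellTiter-Glo, 30 min RT) measured in the same wells as the p53 reporter assay, HCT-116 p53RE-bla cells, 16 h compound exposure at 37 C.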
A short description of assay [11]: p53 small molecule agonists, cell-based qHTS assay (AID 1963582; active = well fitted activation curve with a large enough effect in the signal ratio in the repeat runs, not every such curve was filed as active; the % refers to the signal ratio). An outline of the steps:
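Fluorescence intensity read-out of a beta-lactamase reporter under a p53 response element. Cells were exposed to DMSO-dissolved compounds for 16 h at 37 C, then developed with FRET substrate for 2 h at RT.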

Assay [12] has as its target 5-hydroxytryptamine receptor 2A (Homo sapiens) (UniProt P28223). The assay is described as follows: 5-hydroxytryptamine receptor 2A (HTR2A) small molecule antagonists, cell-based qHTS assay (AID 1963586). Also: nearly all actives have a fitted effect of over 45% in size. An outline of the steps: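 CHO cells stably expressing human HTR2A were plated for 18 h at 37 C, then loaded with calcium dye for 1 h. Compounds were preincubated 5 min at room temperature before DOI (4 nM solution) was added. Kinetic fluorescence was read for 3 min.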

For assay [13] the target is unchanged. In words: 5-hydroxytryptamine receptor 2A (HTR2A) small molecule agonists, cell-based qHTS assay (AID 1963587). Also: nearly all actives have a fitted effect of over 30% in size. An outline of the steps:
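Kinetic calcium-flux fluorescence (2 min, 1 sec intervals) after compound addition in agonist mode. HTR2A-CHO cells were cultured 18 h, then dye-loaded 1 h at 37 C.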

The target of assay [14] is Muscarinic acetylcholine receptor M1 (Homo sapiens) (UniProt P11229). In words: Cholinergic receptor muscarinic 1 (CHRM1) small molecule antagonists, cell-based qHTS assay (AID 1963588). Also: nearly all actives have a fitted effect of over 40% in size. Also: potency is read from the fitted curve at half-maximal effect. An outline of the steps: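 Compounds were tested at 15 concentrations in three independent runs. Dye-loaded CHRM1-CHO cells were exposed 5 min at room temperature before stimulation by acetylcholine added at 50nM. Intracellular calcium was read kinetically on FDSS for 3 min.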

The target is the same in assay [15]. In words: Cholinergic receptor muscarinic 1 (CHRM1) small molecule agonists, cell-based qHTS assay (AID 1963589). Also: nearly all actives have a fitted effect of over 35% in size. An outline of the steps: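 Calcium flux read-out: kinetic fluorescence at 1 sec intervals after pin-tool compound addition to dye-loaded CHRM1-CHO cells (human M1). Agonist mode; 15 concentrations tested in triplicate independent runs.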
Assay [16] in a line: cAMP Responsive Elements (CRE) small molecule agonists, cell-based qHTS assay (AID 1963590). The gist of the method:
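Beta-lactamase reporter readout: LiveBLAzer B/G FRET substrate, 2 h at room temperature, added after 3 h compound treatment of CRE-bla HEK 293T cells at 37 C/5% CO2.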

Assay [17] can be described thus: cAMP Responsive Elements (CRE) small molecule antagonists, cell-based qHTS assay (AID 1963591; active = well fitted inhibition curve with a large enough effect in the signal ratio in the repeat runs, not every such curve was filed as active; the % refers to the signal ratio). The gist of the method: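 HEK293T CRE-bla; 18 h preincubation; compound pin-transfer; NKH477 0.25 uM final, 3 h, 37 C; LiveBLAzer FRET substrate 2 h RT.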
Assay [18] concerns the target Beta-2 adrenergic receptor (Homo sapiens) (UniProt P07550). The assay is described as follows: Adrenergic beta2 receptor (ADRB2) small molecule antagonists, cell-based qHTS assay (AID 1963592). Also: series mostly up to about 92 µM; nearly all actives have a fitted effect of over 50% in size. An outline of the steps: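 Assay format: CHO-ADRB2 cells, 18-20hr seeding at 37C/5% CO2, then compound plus 1nM isoproterenol agonist mix for 0.5hr RT. Homogeneous time-resolved fluorescence cAMP detection after 1hr, expressed as 665/615 nm ratio.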

Assay [19] deals with D(2) dopamine receptor (Homo sapiens) (UniProt P14416). In words: Dopamine D2 receptor (DRD2) small molecule agonists, cell-based qHTS assay (AID 1963594). Also: nearly all actives have a fitted effect of over 35% in size. An outline of the steps:
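cAMP accumulation in DRD2-HEK293 cells measured by HTRF after 1 h detection; compounds added 10 min before NKH477 (200nM […]) forskolin-analogue stimulation, 30 min at room temperature, with Ro20-1724 present at 0.1 mM final.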

Assay [20] has the same target. In words: Dopamine D2 receptor (DRD2) small molecule antagonists, cell-based qHTS assay (AID 1963595; active = well fitted inhibition curve with a large enough effect in the signal ratio in the repeat runs, with a control signal flat; the % refers to the signal ratio). An outline of the steps:
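Readout: HTRF cAMP, cAMP-d2 competing with cellular cAMP for anti-cAMP cryptate, read after 1 h. Cells: DRD2-HEK293. Conditions: 0.1 mM Ro20-1724, 12 nM quinpirole, 200 nM NKH477, 30 min RT.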

“And” between values parts separate entries of the source, which are not always exact repeats. Identical values can stand only once. Inconclusive results are not listed. The source made the active and inactive calls. Unless noted, calls follow the shape of the full dose curve.

In PubChem BioAssay (Tox21) one finds Potency data, which are given here for eight molecules.

Beta-2 adrenergic receptor (Homo sapiens), sequence (P07550 whole entry, looked up): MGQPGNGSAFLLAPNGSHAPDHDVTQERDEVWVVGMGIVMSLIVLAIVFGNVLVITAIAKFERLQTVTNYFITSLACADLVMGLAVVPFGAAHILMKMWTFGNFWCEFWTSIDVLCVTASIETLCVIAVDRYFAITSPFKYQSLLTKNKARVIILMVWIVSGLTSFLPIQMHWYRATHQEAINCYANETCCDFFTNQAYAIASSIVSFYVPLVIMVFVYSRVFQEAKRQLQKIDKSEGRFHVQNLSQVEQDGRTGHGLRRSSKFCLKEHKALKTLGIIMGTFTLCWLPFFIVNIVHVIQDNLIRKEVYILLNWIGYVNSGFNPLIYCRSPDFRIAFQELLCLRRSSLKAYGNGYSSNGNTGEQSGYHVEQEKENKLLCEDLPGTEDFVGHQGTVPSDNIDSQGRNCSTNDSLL
5-hydroxytryptamine receptor 2A (Homo sapiens), sequence (P28223 whole entry, looked up): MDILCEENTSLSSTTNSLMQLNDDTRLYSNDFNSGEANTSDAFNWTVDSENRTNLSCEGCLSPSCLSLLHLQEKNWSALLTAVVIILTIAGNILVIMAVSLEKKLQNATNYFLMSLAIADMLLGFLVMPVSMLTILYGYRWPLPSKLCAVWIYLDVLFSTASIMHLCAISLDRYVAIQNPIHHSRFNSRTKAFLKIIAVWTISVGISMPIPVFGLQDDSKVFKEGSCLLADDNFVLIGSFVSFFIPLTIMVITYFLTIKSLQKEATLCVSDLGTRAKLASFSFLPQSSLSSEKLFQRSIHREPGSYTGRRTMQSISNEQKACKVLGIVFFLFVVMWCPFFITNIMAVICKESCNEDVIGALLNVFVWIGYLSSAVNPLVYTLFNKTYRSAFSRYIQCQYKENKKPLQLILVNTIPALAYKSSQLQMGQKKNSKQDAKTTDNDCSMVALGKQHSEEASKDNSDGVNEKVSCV
Muscarinic acetylcholine receptor M1 (Homo sapiens), sequence (P11229 whole entry, looked up): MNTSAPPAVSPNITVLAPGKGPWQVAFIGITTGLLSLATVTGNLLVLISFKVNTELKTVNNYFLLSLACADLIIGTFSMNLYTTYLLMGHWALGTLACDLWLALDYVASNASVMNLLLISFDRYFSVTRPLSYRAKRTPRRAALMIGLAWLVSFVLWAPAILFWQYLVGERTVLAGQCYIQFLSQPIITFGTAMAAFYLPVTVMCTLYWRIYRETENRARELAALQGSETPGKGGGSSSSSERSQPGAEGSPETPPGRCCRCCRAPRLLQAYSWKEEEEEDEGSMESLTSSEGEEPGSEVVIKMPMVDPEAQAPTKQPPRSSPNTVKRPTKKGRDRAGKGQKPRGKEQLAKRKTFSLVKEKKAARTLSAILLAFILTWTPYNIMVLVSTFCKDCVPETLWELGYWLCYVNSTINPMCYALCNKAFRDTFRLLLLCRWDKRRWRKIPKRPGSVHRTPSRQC
D(2) dopamine receptor (Homo sapiens), sequence (P14416 whole entry, looked up): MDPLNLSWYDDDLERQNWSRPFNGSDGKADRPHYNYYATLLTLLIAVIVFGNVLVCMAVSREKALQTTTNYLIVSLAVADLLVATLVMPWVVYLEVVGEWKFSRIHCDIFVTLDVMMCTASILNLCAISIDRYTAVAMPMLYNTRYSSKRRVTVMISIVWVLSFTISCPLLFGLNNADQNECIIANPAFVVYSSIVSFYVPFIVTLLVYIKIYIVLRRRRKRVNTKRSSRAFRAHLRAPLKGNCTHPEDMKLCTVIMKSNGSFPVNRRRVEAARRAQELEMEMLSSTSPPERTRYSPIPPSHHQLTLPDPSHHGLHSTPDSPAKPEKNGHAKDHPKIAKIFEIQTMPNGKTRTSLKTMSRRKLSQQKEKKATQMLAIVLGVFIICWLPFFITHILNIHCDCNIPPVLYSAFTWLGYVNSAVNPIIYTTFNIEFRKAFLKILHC
Gonadotropin-releasing hormone receptor (Homo sapiens), sequence (P30968 whole entry, looked up): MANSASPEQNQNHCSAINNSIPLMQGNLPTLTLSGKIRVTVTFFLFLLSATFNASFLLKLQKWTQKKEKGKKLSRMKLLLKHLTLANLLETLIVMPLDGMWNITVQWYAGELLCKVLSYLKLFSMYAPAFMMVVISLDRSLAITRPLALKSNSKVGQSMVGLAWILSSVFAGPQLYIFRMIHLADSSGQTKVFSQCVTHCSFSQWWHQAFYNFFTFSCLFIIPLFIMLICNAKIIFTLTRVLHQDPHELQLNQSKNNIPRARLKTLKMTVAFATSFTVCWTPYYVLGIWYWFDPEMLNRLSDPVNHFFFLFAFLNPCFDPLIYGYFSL
KiSS-1 receptor (Homo sapiens), sequence (Q969F8 whole entry, looked up): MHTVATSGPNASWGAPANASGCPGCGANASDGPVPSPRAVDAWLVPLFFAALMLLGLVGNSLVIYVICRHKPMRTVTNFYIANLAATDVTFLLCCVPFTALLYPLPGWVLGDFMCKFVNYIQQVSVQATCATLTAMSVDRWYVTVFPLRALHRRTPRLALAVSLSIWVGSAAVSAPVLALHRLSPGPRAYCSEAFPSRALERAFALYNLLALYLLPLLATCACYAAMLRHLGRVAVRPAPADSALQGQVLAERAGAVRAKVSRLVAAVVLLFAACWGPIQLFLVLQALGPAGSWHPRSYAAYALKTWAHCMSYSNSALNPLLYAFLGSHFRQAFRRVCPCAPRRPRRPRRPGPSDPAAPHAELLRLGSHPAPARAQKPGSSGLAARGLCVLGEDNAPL

Consider `Cc1ncc2n1-c1ccc(Cl)cc1C(c1ccccc1F)=NC2`, for which the Potency entry in assay [1], in assay [2], in assay [3], in [4], in assay [5] and in assay [6] was “inactive” throughout. Also, the Potency entry in assay [7], in [8], in assay [9], in assay [10], in assay [11] and in [12] was “inactive” throughout. Besides, the Potency entry in assay [13], in [14], in [15], in assay [16], in [17] and in [18] was “inactive” each time. Besides, the Potency entry in assay [19] and in assay [20] was “inactive” each time.

`C[N+](=O)[O-]`: the Potency entry in assay [1], in assay [2], in assay [3], in assay [4], in assay [5] and in assay [6] was “inactive” in each case. The Potency result in [7], in [8], in assay [9], in assay [10], in assay [11] and in [12] was “inactive” each time. Besides, the Potency entry in assay [13], in [14], in assay [15], in assay [16], in assay [17] and in [18] was “inactive” throughout. Also, the Potency result in [19] and in assay [20] was “inactive” throughout.

Consider `CC(=O)CCC(C)=O`, for which the Potency entry in assay [1], in [2], in assay [3], in [4], in assay [5] and in assay [6] was “inactive” in each case. Also, the Potency entry in assay [7], in assay [8], in assay [9], in assay [10], in [11] and in [12] was “inactive” each time. Also, the Potency result in assay [13], in assay [14], in assay [15], in assay [16], in assay [17] and in assay [18] was “inactive” each time. Moreover, the Potency entry in [19] and in [20] was “inactive” in each case.

Consider `CC(C)OC(=O)Cc1ccccc1`, for which the Potency entry in assay [1], in assay [2], in [3], in assay [4], in assay [5] and in assay [6] was “inactive” throughout. Moreover, the Potency result in [7], in assay [8], in [9], in [10], in [11] and in assay [12] was “inactive” throughout. Moreover, the Potency entry in assay [13], in assay [14], in assay [15], in assay [16], in assay [17] and in assay [18] was “inactive” throughout. Further, the Potency result in assay [19] and in assay [20] was “inactive” each time.

`O=C(CCl)CCl`: the Potency in assay [1] was 50.3 µM (active) and 54.5 µM (active); in assay [2], 28.3 µM (active) and 27.3 µM (active). Further, the Potency result in [3], in assay [4], in assay [5], in assay [6], in assay [7] and in assay [8] was “inactive” throughout. Further, the Potency entry in [9], in assay [10], in assay [11], in assay [12], in assay [13] and in assay [14] was “inactive” in each case. Moreover, the Potency result in [15], in assay [16], in assay [17], in assay [18], in [19] and in assay [20] was “inactive” in each case.

Take `COc1nc(C)nc(NC(=O)NS(=O)(=O)c2ccccc2Cl)n1`: the Potency entry in assay [1], in assay [2], in assay [3], in assay [4], in assay [5] and in [6] was “inactive” each time. The Potency result in assay [7], in assay [8], in assay [9], in assay [10], in [11] and in [12] was “inactive” throughout. Besides, the Potency result in assay [13], in [14], in assay [15], in [16], in [17] and in assay [18] was “inactive” throughout. In addition, the Potency entry in assay [19] and in assay [20] was “inactive” throughout.

For the molecule `O=C(Cl)/C=C/C(=O)Cl`, the Potency entry in assay [1], in assay [2], in [3], in [4], in assay [5] and in [6] was “inactive” each time. Further, the Potency result in assay [7], in assay [8], in assay [9], in [10], in assay [11] and in assay [12] was “inactive” in each case. Further, the Potency result in [13], in [15], in [16], in assay [17], in assay [18] and in assay [19] was “inactive” throughout. In addition, the Potency result in assay [20] was “inactive”. The Potency in assay [14] is 1.1 nM (active).

Turning to `CC12CC1(C)C(=O)N(c1cc(Cl)cc(Cl)c1)C2=O` (stereo not given), the Potency result in assay [1], in [2], in [3], in assay [4], in [5] and in [6] was “inactive” each time. Besides, the Potency result in assay [7], in assay [8], in [9], in assay [10], in [11] and in assay [12] was “inactive” in each case. Also, the Potency entry in assay [13], in assay [14], in assay [15], in [16], in assay [17] and in [18] was “inactive” in each case. Moreover, the Potency entry in assay [19] and in assay [20] was “inactive” in each case.
